Several values for one entry are separate records, joined by “and”; a condition that tells them apart may be missing. Identical values can stand only once. The campaign covered roughly 5,500 compounds. About 2,000 (36%) were called active. Inconclusive results (about 18%) are left out. No stated cut-off is given here; in the data, active means normalized growth mostly below about 0.91 (no sharp cut-off); inconclusive means no clear call, values can overlap the other calls; inactive means mostly above about 0.92. The list shows a part of the results.
Assay: chemical genetic growth profiling, strain panel (AID 1159580);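 further: tested at 20 µM; growth read once vehicle control cultures reached saturation at 30 °C; 1 = growth at the plate median or of vehicle wells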
Conditions: S. cerevisiae deletion strains, growth OD

Measured: normalized growth

Cc1cc(/C=C/c2ccc3cc(N(C)C)ccc3[n+]2C)c(C)n1-c1ccccc1
active: locus YAL021C, strain ccr4, stronger effect = lower value 0.507 | locus YBR021W, strain FUR4, stronger effect = lower value 0.668 | locus YBR231C, strain swc5, stronger effect = lower value 0.74 | locus YBR279W, strain paf1, stronger effect = lower value 0.882 | locus YCL011C, strain gbp2, stronger effect = lower value 0.837 | locus YCL016C, strain dcc1, stronger effect = lower value 0.912 | locus YDL035C, strain GPR1, stronger effect = lower value 0.525 | locus YDL074C, strain BRE1, stronger effect = lower value 0.653 | locus YDL101C, strain DUN1, stronger effect = lower value 0.744 | locus YDL134C, strain PPH21, stronger effect = lower value 0.615 | locus YDR137W, strain rgp1, stronger effect = lower value 0.834 | locus YDR162C, strain NBP2, stronger effect = lower value 0.232 | locus YDR195W, strain ref2 1.25 [resistant] | locus YDR334W, strain swr1, stronger effect = lower value 0.843 | locus YEL037C, strain rad23, stronger effect = lower value 0.915 | locus YEL061C, strain CIN8, stronger effect = lower value 0.879 | locus YER015W, strain faa2, stronger effect = lower value 0.736 | locus YER155C, strain BEM2 (second series), stronger effect = lower value 0.727 | locus YER167W, strain BCK2, stronger effect = lower value 0.825 | locus YGL086W, strain mad1, stronger effect = lower value 0.889 | locus YGL248W, strain PDE1, stronger effect = lower value 0.65 | locus YGL253W, strain hxk2, stronger effect = lower value 0.684 | locus YGR078C, strain PAC10, stronger effect = lower value 0.776 | locus YGR135W, strain pre9, stronger effect = lower value 0.808 | locus YGR252W, strain gcn5, stronger effect = lower value 0.606 | locus YHR013C, strain ard1, stronger effect = lower value 0.662 | locus YHR027C, strain rpn1, stronger effect = lower value 0.83 | locus YHR129C, strain ARP1, stronger effect = lower value 0.904 | locus YHR200W, strain rpn10, stronger effect = lower value 0.857 | locus YIL073C, strain SPO22, stronger effect = lower value 0.278 | locus YJL092W, strain hpr5, stronger effect = lower value 0.893 | locus YJL129C, strain trk1, stronger effect = lower value 0.373 | locus YJR043C, strain POL32, stronger effect = lower value 0.651
0.815 (active) and 1.02 (inactive): locus YHR030C, strain SLT2, stronger effect = lower value
inactive: locus YAL013W, strain DEP1, stronger effect = lower value 0.987 | locus YAL026C, strain drs2, stronger effect = lower value 0.924 | locus YAL030W, strain snc1, stronger effect = lower value 0.954 | locus YBL061C, strain skt5, stronger effect = lower value 0.927 | locus YBR009C, strain hhf1, stronger effect = lower value 0.922 | locus YBR023C, strain chs3, stronger effect = lower value 0.96 | locus YBR171W, strain sec66, stronger effect = lower value 1.04 | locus YBR229C, strain ROT2, stronger effect = lower value 1 | locus YCL029C, strain bik1, stronger effect = lower value 0.998 | locus YCL061C, strain MRC1, stronger effect = lower value 0.93 | locus YCL069W, strain vba3, stronger effect = lower value 0.995 | locus YCR088W, strain abp1, stronger effect = lower value 0.978 | locus YDL005C, strain med2, stronger effect = lower value 1.03 | locus YDL040C, strain nat1, stronger effect = lower value 1 | locus YDL185W, strain tfp1, stronger effect = lower value 1 | locus YDL192W, strain arf1, stronger effect = lower value 0.987 | locus YDR001C, strain nth1, stronger effect = lower value 1.01 | locus YDR069C, strain doa4, stronger effect = lower value 0.989 | locus YDR101C, strain arx1, stronger effect = lower value 0.986 | locus YDR159W, strain sac3, stronger effect = lower value 1.04 | locus YDR297W, strain sur2, stronger effect = lower value 0.961 | locus YDR318W, strain mcm21, stronger effect = lower value 0.946 | locus YDR335W, strain msn5, stronger effect = lower value 0.953 | locus YDR388W, stronger effect = lower value 0.989 | locus YDR392W, strain spt3, stronger effect = lower value 0.782 | locus YDR502C, strain sam2, stronger effect = lower value 0.943 | locus YEL003W, strain gim4, stronger effect = lower value 0.949 | locus YEL061C, strain CIN8 (second series), stronger effect = lower value 1 | locus YER016W, strain bim1, stronger effect = lower value 0.992 | locus YER110C, stronger effect = lower value 1.02 | locus YER111C, strain swi4, stronger effect = lower value 1.05 | locus YER155C, strain BEM2, stronger effect = lower value 1.03 | locus YFR010W, strain ubp6, stronger effect = lower value 0.989 | locus YGL078C, strain dbp3, stronger effect = lower value 1.02 | locus YGL167C, strain pmr1, stronger effect = lower value 1.01 | locus YGL173C, strain kem1, stronger effect = lower value 0.974 | locus YGL227W, strain vid30, stronger effect = lower value 1.04 | locus YGL240W, strain doc1, stronger effect = lower value 0.962 | locus YHR079C, strain IRE1 (second series), stronger effect = lower value 1 | locus YHR079C, strain IRE1, stronger effect = lower value 1.04 | locus YHR094C, strain hxt1, stronger effect = lower value 1.01 | locus YHR142W, strain chs7, stronger effect = lower value 1 | locus YIL066C, strain RNR3, stronger effect = lower value 0.87 | locus YIL125W, strain kgd1, stronger effect = lower value 1.03 | locus YIR030C, strain dcg1, stronger effect = lower value 1 | locus YJL095W, strain BCK1 (second series), stronger effect = lower value 1.01 | locus YJL095W, strain BCK1, stronger effect = lower value 0.876 and 1.02 | locus YJL115W, strain asf1, stronger effect = lower value 1.01 | locus YJL134W, strain LCB3, stronger effect = lower value 1 | locus YJL154C, strain vps35, stronger effect = lower value 1.01 | locus YJL164C, strain tpk1, stronger effect = lower value 0.92 | locus YJL166W, strain qcr8, stronger effect = lower value 0.955 | locus YJL168C, strain set2, stronger effect = lower value 0.984 | locus YJL187C, strain SWE1 (second series), stronger effect = lower value 0.88

From PubChem BioAssay AID1159580 (chemical genetic matrix, 2015)
